Screening results deposited in PubChem BioAssay by several laboratories.
MPTP block – inhibitors of mitochondrial permeability transition pore; isolated mouse mitochondria, Ca2+ swelling absorbance, 30 min; inhibition, % at 10 µM; actives 1.4% (n = 360,000);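 active = inhibition of 50% or more, scaled per plate between neutral and stimulator controls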;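 also: 0% = DMSO wells given calcium and 100% = 1 mM EGTA wells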
Calb FLC – C. albicans growth modulation with fluconazole; C. albicans CaCi-2 (fluconazole-resistant clinical isolate) + fluconazole, Alamar Blue growth, 48 h; growth inhibition, % (test concentration not listed); actives 0.57% (n = 300,000); AID 1979;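 active = growth inhibition above about 58% in most replicates, limit read from the data, passing the limit was not always enough; inconclusive = exactly half the replicates above a set limit; inactive = most replicates below a set limit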;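 also: all wells also contain fluconazole at 8 µg/ml as a sub-toxic cotreatment; 0% = median of DMSO wells and 100% = median of geldanamycin control wells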
Beta cell apopt – beta cell apoptosis inhibition. INS-1E cytokine-induced death, ATP luminescence, 48 h; percent of positive-control rescue, neutral wells zero. protection from apoptosis, % (concentration not given with the values). actives 0.8% (n = 300,000);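 active = Every replicate reaches about 75%, or at least half do and their mean reaches it too, limit read from the data; inconclusive = At least half of replicates reach the limit but their mean does not; inactive = Under half of replicates reach the limit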;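 also: 0% = cytokine-treated negative control wells and 100% = positive control rescue; higher means more ATP so stronger rescue from cytokine killing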
Mdm2 MdmX PPI – inhibitors of human Mdm2/MdmX interaction; inhibition, % at 8 µM; actives 3% (n = 330,000); SaOS-2 split-luciferase Mdm2/MdmX complementation, luminescence; O15151+Q00987;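 active = inhibition of at least 50% at 8 µM in the primary screen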
CSC inhib – blocks cancer stem cells | cancer stem cell-like cells viability, luminescence | inhibition, % at 7.5 µM | AID 2717 | actives 1.1% (n = 300,000); in the data active = inhibition above about 75%; inconclusive = no clear call, values can overlap the other calls; tested in HMLE shEcad cells
Mdm2 MdmX conf – confirmation of human Mdm2/MdmX interaction inhibitors; inhibition, % at 8 µM; AID 489028; Mdm2-MdmX binding, luminescent assay; actives 55% (n = 10,000); shares compounds with Mdm2 MdmX PPI; in the data active = inhibition above about 40%
Full FLuc ctr – counter-screen for Mdm2/MdmX inhibitors: full-length luciferase; shares compounds with Mdm2 MdmX PPI; SaOS-2 full-length luciferase counterscreen, luminescence; inhibition, % at 8 µM; actives 77% (n = 6,200); AID 504607;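 active = mean inhibition at 8 µM reaching about 37%, which flags the compound as non-specific, limit read from the data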;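 also: p53-null SaOS-2 cells with luciferase driven by a doxycycline-inducible promoter; compound on cells about two nights before reading with doxycycline added after day one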
* hit, by the source's call; ? = inconclusive; nt = no result given. Only some compounds are listed: those with a hit (about 4.8% of all), similar ones and a draw of the others.

SMILES	MPTP block	Calb FLC	Beta cell apopt	Mdm2 MdmX PPI	CSC inhib	Mdm2 MdmX conf	Full FLuc ctr
C/C(=N\NC(=O)C(=O)Nc1ccc(C)cc1)c1ccncc1	1	7	-1	5	-4	nt	nt
O=C(Nc1ccc(O)c2c(=O)cc(-c3ccccc3Cl)oc12)c1ccc(Cl)c(Cl)c1	0	2	-2	66*	-3	26	nt
O=C1C(=O)N(c2nccs2)C(c2ccccc2)/C1=C(\O)c1ccc2c(c1)OCCO2 (stereo not drawn)	-1	-9	-6	74*	42	88*	21
O=c1[nH][nH]c(-c2ccccc2O)c1C(C[N+](=O)[O-])c1ccc(Br)cc1 (stereo not drawn)	22	21	3	54*	59	23	nt
COc1ccc2oc(C(=O)Nc3nc(-c4ccccn4)cs3)c(C)c2c1	-2	15	12	60*	30	59*	69*
CCCCN(C=O)c1c(CC)nc2ccc(C(=O)N(C)Cc3ccco3)cn12	-1	nt	nt	nt	nt	nt	nt
CCOc1ccc(CNC(=O)Cn2c(=O)c3cccn3c3ccccc32)cc1	0	-14	3	55*	0	2	nt
COc1cc(NS(=O)(=O)c2ccc(C)cc2)c2ncccc2c1	2	?	45	89*	38	99*	5
Cc1ccc(S(=O)(=O)N(CC(=O)N/N=C/c2cccc(Cl)c2)c2cccc3cccnc23)cc1	1	-1	41	66*	-7	23	nt
CC1C(=O)N2CCCc3cc(S(=O)(=O)N(C)CCC#N)cc1c32 (stereo not drawn)	-2	3	-4	-23	-7	nt	nt
C=CCOc1c(Cl)cc(C(=S)N2CCCC2)cc1OCC	1	-2	nt	58*	68	28	nt
Nc1ncn([C@H]2C[C@H](O)[C@@H](CO)O2)c(=O)n1	-3	-3	14	20	8	nt	nt
CCNC(=S)N1CCN(c2ccc([N+](=O)[O-])cc2)CC1	1	7	nt	3	2	nt	nt
COc1ccc([C@@H]2[C@@H]3C(=O)N(C(C)(C)C)C(=O)[C@@H]3[C@]3(Cc4ccccc4)C(=O)N(c4ccc(OC)cc4)C(=O)N23)cc1	0	8	-2	-1	-23	nt	nt
Cc1ccnc2c1ccc1c(C)ccnc12	-2	nt	102*	84*	111*	85*	18
CN(Cc1ccccc1)C(=O)c1ncn2c1c(=O)[nH]c1cccnc12	0	nt	nt	nt	nt	nt	nt
COc1cc(C(=O)Nc2ccccc2C(=O)Nc2ccccn2)cc(OC)c1OC	0	9	8	63*	54	52*	47*
COC(=O)c1c(NC(=S)NN2CCN(C)CC2)sc2c1CCC(C)C2 (stereo not drawn)	28	-16	3	91*	104*	36	nt
CCN1C(=O)[C@H]2[C@H]3CN=C(SCc4ccc(C#N)cc4)N3[C@@](Cc3ccccc3)(C(=O)OC)[C@H]2C1=O	0	nt	nt	6	nt	nt	nt
COc1ccc(C(C)(C)C)cc1NC(=O)c1[nH]c(C)c(C(C)=O)c1C	-1	25	9	54*	23	12	nt
C=CC[C@]12CC=CC(=O)[C@@]1(O)O[C@H](c1ccc(OC)c(OC)c1)[C@H]2C	0	-2	-6	50*	39	30	nt
Cc1ccc(NC2C(=O)NC(=O)NC2=O)cc1	-1	nt	nt	nt	nt	nt	nt
N#CC1=C(N)NC(SCc2ccc(F)cc2)=C(C#N)C12CCCCC2	43	0	7	59*	62	60*	72*
CCOc1ccc(CNC(=O)Cn2nc(C)n3nc(-c4ccccc4)cc3c2=O)cc1	-2	33	-4	97*	-10	15	nt
Cc1nn(Cc2ccccc2Cl)c(C)c1C(=O)NCCN1C(=O)S/C(=C\c2ccccc2)C1=O	-1	12	6	58*	29	7	nt
SMILES	MPTP block	Calb FLC	Beta cell apopt	Mdm2 MdmX PPI	CSC inhib	Mdm2 MdmX conf	Full FLuc ctr
C=CCNc1nc2ccccc2nc1NS(=O)(=O)c1ccc(Br)cc1	8	18	23	17	26	nt	nt
c1ccc(Cn2c(CNc3nc4ccccc4n3CCN3CCCCC3)nc3ccccc32)cc1	10	2	0	57*	17	15	nt
O=C(Cc1nc2ccccc2[nH]1)c1ccc(Cl)cc1	0	9	4	-5	22	nt	nt
COc1ccc(-c2nc3c(Cl)cc(C(F)(F)F)cn3c2Cc2cccc(F)c2)cc1OC	0	nt	nt	nt	nt	nt	nt
O=C(/C=C/c1ccccc1Cl)c1cccnc1	-1	4	-2	13	18	nt	nt
COc1ccccc1NC(=O)C(C)OC(=O)/C=C/c1ccc2ccccc2n1 (stereo not drawn)	-2	15	-6	12	-2	nt	nt
COCCN(CCOC)S(=O)(=O)c1ccc(C(=O)Nc2sc3c(c2C(N)=O)CCCCC3)cc1	-1	-9	-8	82*	nt	57*	116*
O=[N+]([O-])c1ccc(O)c(/C=N/Nc2nn[nH]n2)c1	-31	37	-8	-29	-1	nt	nt
CCOc1ccc(OCC)c(NC(=O)c2nnn(CC(=O)Nc3cc(C)cc(C)c3)c2N)c1	0	2	10	58*	19	8	nt
O=C(N/N=C/c1cccc(O)c1)c1ccc(COc2cccc3cccnc23)cc1	-2	?	6	54*	-3	23	nt
Cc1ccc(-c2cc(C(=O)N3CCN(c4ccccc4O)CC3)c3ccccc3n2)o1	-2	1	9	5	6	nt	nt
O=C(Nc1ccc(Cl)c(C(F)(F)F)c1)C1Cc2c(-c3ccc4c(c3)OCO4)ccnc2O1 (stereo not drawn)	2	nt	nt	nt	nt	nt	nt
Cc1nnn(-c2nonc2N)c1C(=O)N/N=C/c1ccccc1O	-1	-5	85*	56*	24	61*	51*
CC(=O)c1cccc(NC(=O)c2csc3c2CCCCC3)c1	6	-33	-5	-17	3	nt	nt
Cc1ccc(S(=O)(=O)N(C)c2ccc(OCC(=O)Nc3cccc(-n4cnnn4)c3C)cc2)cc1	0	0	-5	4	-2	nt	nt
COCCCNC(=O)c1ccc(Cn2c(=O)c3ccccc3n(Cc3ccc(C)cc3)c2=O)cc1	2	-6	-4	56*	-1	24	nt
COc1cccc(CN(C)C(=O)c2cccc(OCc3ccccc3)c2)c1	0	-3	-2	-16	-6	nt	nt
O=C(N/N=C/c1ccc(Sc2nc3ccccc3[nH]2)o1)c1ccncc1	26	-3	4	-14	-15	nt	nt
Cc1ccc(-c2nn(-c3cc(N4CCNCC4)ccc3[N+](=O)[O-])c(=O)c3ccccc23)cc1	-3	12	6	100*	20	29	nt
